Sampled rows, rich in hits. Any-hit rate of the full collection: about 1.1%.
Exocytosis inh: LAMP-1 surface exposure blockers, TALL-104 cells – cell-based, flow cytometry, MLPCN library, primary screen. TALL-104 LAMP-1 surface exposure; cells stimulated with thapsigargin and PMA. inhibition, % at 10 µM. 360,000 tested, 0.66% active;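 active = inhibition above about 55%, limit read from the data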
ABCB6 inh MLPCN: ABCB6 transporter inhibitors, primary screen, K562-ABCB6 cells, flow cytometry, MLPCN library; ATP-binding cassette sub-family B member 6 (Homo sapiens), Q9NP58; K562-ABCB6 porphyrin accumulation, 1 h; stronger effect = lower value; fluorescence ratio to DMSO, % at 10 µM; 360,000 tested, 0.19% active; AID 602162, 2011;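 active = fluorescence ratio to DMSO below 75%, the collection mean minus 3 SD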;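 also: signal is porphyrin accumulated inside mitochondria; 100% equals median channel fluorescence of DMSO control wells; lower ratio means ABCB6 inhibition with less porphyrin fluorescence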
Target sequence (Q9NP58 whole entry, looked up): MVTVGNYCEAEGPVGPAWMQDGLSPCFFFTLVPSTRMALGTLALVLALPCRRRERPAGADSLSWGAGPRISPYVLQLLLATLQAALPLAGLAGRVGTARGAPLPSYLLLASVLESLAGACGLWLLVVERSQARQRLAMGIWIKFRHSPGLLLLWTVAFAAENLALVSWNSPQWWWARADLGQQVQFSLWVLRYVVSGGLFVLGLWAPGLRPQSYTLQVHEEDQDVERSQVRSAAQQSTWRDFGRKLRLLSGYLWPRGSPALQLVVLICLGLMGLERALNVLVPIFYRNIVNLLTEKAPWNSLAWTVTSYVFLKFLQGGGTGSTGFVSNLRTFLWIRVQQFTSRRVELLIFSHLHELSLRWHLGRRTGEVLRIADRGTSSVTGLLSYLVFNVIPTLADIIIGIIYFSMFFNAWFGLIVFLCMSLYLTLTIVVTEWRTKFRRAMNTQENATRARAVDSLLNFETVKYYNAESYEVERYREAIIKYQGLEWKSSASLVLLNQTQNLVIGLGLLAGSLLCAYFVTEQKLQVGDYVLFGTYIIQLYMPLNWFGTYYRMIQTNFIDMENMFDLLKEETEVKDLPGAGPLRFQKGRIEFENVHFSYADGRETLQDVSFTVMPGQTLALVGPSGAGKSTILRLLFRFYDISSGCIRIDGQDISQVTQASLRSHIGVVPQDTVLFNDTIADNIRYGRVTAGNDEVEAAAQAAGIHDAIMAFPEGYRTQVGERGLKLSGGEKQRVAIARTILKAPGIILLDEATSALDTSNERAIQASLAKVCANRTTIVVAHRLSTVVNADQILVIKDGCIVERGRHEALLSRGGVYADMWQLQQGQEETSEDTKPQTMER
CaV13 ICDI inh: Primary screen for inhibitors of IQ motif and Ca2+-dependent inactivation inhibitor domain binding in CACNA1D, Förster resonance energy transfer in living cells, …; HEK cells, CFP/YFP FRET ICDI-IQ, plate reader, 10 min; percent FRET-ratio fall versus neutral wells; inhibition, % at 12.3 µM; 340,000 tested, 0.098% active;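 active = mean replicate inhibition of at least 30% and at least 1% of replicates passing that level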;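 also: 0% = median of the neutral control wells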
VLA-4 inh: inhibition in human VLA-4 binding assay, primary screen, VLA-4 allosteric modulator project, MLPCN library, flow cytometry, VLA-4 expressing cells; inhibition, % (about 7 µM as worked out from the volumes in the protocol); ligand binding flow cytometry; Integrin alpha-4 (Homo sapiens), P13612; 330,000 tested, 0.2% active; in the data active = inhibition above about 50%
Exocytosis CP01: inhibitors of lytic granule exocytosis, confirmation, TALL-104 cells, flow cytometry, Cherry Pick01; shares compounds with Exocytosis inh; LAMP-1 externalization; stimulated with PMA plus thapsigargin; inhibition, % at 10 µM; 1,500 tested, 11% active; AID 651954, 2012; in the data active = inhibition above about 60%;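 also: 0% = stimulated vehicle wells and 100% = unstimulated wells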
Numbers without * were called inactive; nt = no result given.

SMILES | Exocytosis inh | ABCB6 inh MLPCN | CaV13 ICDI inh | VLA-4 inh | Exocytosis CP01
CCCCCCn1c(COc2ccccc2F)nnc1SCC(=O)N1c2ccccc2NC(=O)C1(C)C | 75.0* | 92.0 | -8.1 | 18.6 | -8.7
C=CCN=C1NC(c2cccc(F)c2)C(C(=O)OC)=C(C)N1Cc1ccccc1C(F)(F)F (stereo not given) | nt | nt | -9.9 | nt | nt
O=[N+]([O-])c1cccc(-c2cc(-c3cc(Br)ccc3O)[nH]n2)c1 | 99.5* | 94.0 | -3.6 | 3.1 | 99.5*
CCOC(=O)Nc1ccc2c(c1)N(C(=O)CCN(CC)CC)c1ccccc1S2=O (stereo not given) | 72.9* | 99.0 | -17.5 | 1.4 | -7.7
COc1cc(CNC(C)(C)CO)cc(Br)c1OCc1ccc(Cl)cc1Cl | 79.3* | 94.0 | -5.0 | -0.7 | 27.5
Cc1ccccc1CN1CCN(C(=O)[C@H]2O[C@@H](n3cnc(C(N)=O)n3)[C@H](O)[C@@H]2O)CC1 | nt | nt | -3.5 | nt | nt
O=C(NCc1ccccc1)[C@@H]1CCCN1C(=O)[C@H]1CCCN1C(=O)c1cccc(F)c1 | nt | nt | -11.4 | nt | nt
COc1cccc(CN2CCNC(=O)C2CC(=O)NCc2cn3cccc(C)c3n2)c1OC (stereo not given) | -4.5 | 103.0 | -5.0 | -8.1 | nt
CC(C)N(Cc1ccccc1)S(=O)(=O)c1ccc(F)cc1 | 64.2* | 100.0 | -19.3 | 6.8 | -13.6
Cc1cccn2c(=O)c3cc(C(=O)NCCc4ccccc4)c(=N)n(Cc4ccco4)c3nc12 | 77.6* | 100.0 | -3.4 | -5.6 | 41.9
COC(=O)[C@]12C[C@H](CC(=O)NCc3cccs3)C(=O)N(Cc3ccccc3)C1=C[C@H](C(C)C)O[C@@H]2C1CC1 | nt | nt | -8.0 | nt | nt
Cc1cccc2c1NC(=O)/C2=C\C(=O)c1cccs1 | 4.4 | 103.0 | -3.5 | 19.2 | nt
Cc1cc(C)n(-c2nc(NCCN(C)C)c3c4c(sc3n2)CCCC4)n1 | 94.2* | 101.0 | 5.9 | 23.6 | 20.4
COc1ccc(CNC2CCN(Cc3ccccc3)CC2)cc1 | 60.0* | 97.0 | -19.4 | 0.5 | -2.9
Cc1ccccc1OCC(=O)N/N=C/c1cccn1C | -2.7 | 94.0 | -0.5 | -2.1 | nt
CCOc1cc(CNCc2ccccc2)ccc1OCc1ccc(Cl)cc1 | 90.4* | 93.0 | -3.5 | 8.3 | 22.0
COc1cc2c(cc1OC)C(C)N(CCc1ccc(Cl)cc1)CC2 (stereo not given) | 62.1* | 98.0 | -2.7 | -7.0 | -12.3
CN(C)S(=O)(=O)c1ccc(C(=O)NNC(=O)C23CC4CC(CC(C4)C2)C3)cc1 | -0.2 | 97.0 | -5.6 | -8.1 | nt
COC(=O)[C@]12C[C@H](CC(=O)NCC3CCCCC3)C(=O)N(Cc3ccccc3)C1=C[C@H](C(C)C)O[C@@H]2C1CC1 | nt | nt | -11.0 | nt | nt
COc1ccc(NC(=O)Nc2c(O)ccc3ccccc23)cc1 | 87.3* | 105.0 | -18.8 | -10.8 | -3.8
CC(NC(=O)CSc1nc2c(c(C(F)(F)F)n1)CCc1ccccc1-2)c1ccccc1 (stereo not given) | 58.8* | 91.0 | -3.9 | -4.1 | -2.6
COc1ccc(CCNC(=O)c2cc3c(=O)n4cccc(C)c4nc3n(CC3CCCO3)c2=N)cc1 (stereo not given) | 62.0* | 96.0 | -3.4 | 10.7 | -3.8
CC1CCN(CCCNC(=O)c2ccc3c(=O)n(Cc4ccc(Cl)cc4)c(=S)[nH]c3c2)CC1 | 70.7* | 98.0 | -2.3 | 14.2 | 10.6
Cc1cc2cc3c(C)cc(=O)oc3c(C)c2o1 | -2.1 | 89.0 | -6.2 | -0.5 | nt
CCN(CC)CC(O)Cn1c(C)c(-c2ccccc2)c2cc([N+](=O)[O-])ccc21 (stereo not given) | 58.5* | 97.0 | -1.9 | 0.0 | 10.2
SMILES | Exocytosis inh | ABCB6 inh MLPCN | CaV13 ICDI inh | VLA-4 inh | Exocytosis CP01
O=S(=O)(c1ccccc1F)N1CCN(CC(O)c2ccccc2)CC1 (stereo not given) | 80.4* | 97.0 | -1.2 | 0.0 | -4.4
CCCNC(=O)Cn1sc2nc(C)cc(C)c2c1=O | 58.3* | 94.0 | -3.0 | 1.6 | 103.0*
O=C(CC(Sc1ccc(Br)cc1)C(=O)O)c1ccc(F)cc1 (stereo not given) | 68.6* | 91.0 | -3.6 | 1.1 | -13.2
O=C(CCS(=O)(=O)c1ccccc1)N(CCCN1CCOCC1)c1nc2ccc(F)cc2s1 | 58.4* | 104.0 | -6.8 | 4.4 | -7.3
CC(=O)N1CCN(c2ccc(N3CCN(Cc4ccccc4)[C@@H](C)C3)c(C)c2)[C@H](C)C1 | nt | nt | -9.0 | nt | nt
N#Cc1ccc(NC(=O)Nc2ccc(Oc3ccc(NC(=O)Nc4ccc(C#N)cc4)cc3)cc2)cc1 | 62.0* | 92.0 | -4.3 | -1.1 | 81.4*
Cc1cc(C)n(-c2nc(NCCCN(C)C)c3c4c(sc3n2)CCCC4)n1 | 16.6 | 98.0 | -4.9 | 9.3 | nt
COc1cc(S(=O)(=O)NCc2ccc3c(c2)OCO3)c(OC)cc1C | -5.7 | 101.0 | 0.5 | 13.7 | nt
CCN(C[C@H]1N[C@@](Cc2ccccc2)(C(=O)OC)[C@H]2C(=O)N(Cc3ccccc3)C(=O)[C@@H]12)S(=O)(=O)c1ccc(F)cc1 | 8.5 | 98.0 | -10.3 | 37.1 | nt
CCOc1ccccc1-c1nc(CN2CCCN(C(=O)c3ccco3)CC2)c(C)o1 | -11.5 | 94.0 | -5.9 | -5.5 | nt
O=C(NCCN1CCOCC1)c1ccc(Cl)c(Cl)c1 | 3.8 | 98.0 | 2.7 | 6.4 | nt
O=C(NCCOc1ccccc1)c1ccccc1Cl | -5.8 | 96.0 | -4.6 | 3.5 | nt
O=P(c1ccccc1)(c1ccccc1)C(O)c1ccc(Br)cc1 (stereo not given) | 59.6* | 99.0 | -5.7 | -9.3 | -12.4
N#CC1=C(N)Oc2cc(O)ccc2C1c1ccncc1 (stereo not given) | -1.6 | 85.0 | nt | 3.4 | nt
Nc1[nH]c(C(=O)c2ccc(Br)cc2)c(-c2ccc(Cl)cc2Cl)c1C(=O)NCCc1c[nH]c2ccccc12 | nt | nt | -6.5 | nt | nt
COc1ccc(S(=O)(=O)Nc2ccccc2C)cc1 | -0.2 | 96.0 | -5.4 | -5.0 | nt
CC(C)[C@H](NC(=O)C1CCCC1)C(=O)N1CCC[C@H]1C(=O)NCCc1ccccc1Cl | nt | nt | -2.8 | nt | nt
CN1OC[C@@H]2CN(Cc3ccc4c(c3)OCO4)[C@H](c3ccc(-n4ccnc4)cc3)C[C@@H]21 | nt | nt | -3.8 | nt | nt
Cc1cccc(/C=N/NC(=O)c2cc(Br)ccc2OCc2ccccc2)n1 | 36.0 | 101.0 | -3.3 | 17.3 | nt
CCC(c1nc2ccccc2[nH]1)n1c(-c2ccc3cc[nH]c3c2)nc2ccccc21 (stereo not given) | nt | nt | -8.8 | nt | nt
OC(c1ccccc1)(c1ccccc1)C1CCN(CCCOc2ccncc2)CC1 | nt | nt | -8.5 | nt | nt
CCOC(=O)c1c(NC(=O)C2CCCO2)sc(C(N)=O)c1C (stereo not given) | 3.1 | 89.0 | -1.6 | -9.1 | nt
CCCCCCC(=O)N(O)C1CC(=O)N(c2ccc(F)cc2)C1=O (stereo not given) | 32.4 | 104.0 | -5.4 | -11.6 | nt
Cn1c(=O)c(NC2CCCCC2)c2c3c(cccc31)C(=O)c1ccccc1-2 | 90.0* | 529.0 | -13.3 | nt | 101.0*

Bioassay records deposited in PubChem by several laboratories.
